Cycloheximide cs = counter-screen for Shiga toxin inhibitors: cycloheximide protein synthesis inhibition; cell reporter, cycloheximide protein synthesis inhibition counterscreen; 12% of 300,000 active; max response, %; in the data active = max response mostly above about 13%, no sharp cut-off; inactive = mostly below about 14%; also: read at 38.3 µM for the half of the compounds with a filed dose; 0% is about no effect
Giardia FBPA inh = blocks Giardia fructose-bisphosphate aldolase activity. purified Giardia FBPA. A8B2U2. AID 2451. Potency, µM (series often up to 59.6 µM), for the others: at the top dose activity, negative = inhibition, most hits filed as inhibitors. 0.71% of 290,000 active; also: potency is read from the fitted curve at half-maximal effect; % is scaled to controls: 0 for no effect and ±100 for the full control effect; nearly all actives have a fitted effect of over 55% in size
Target sequence (A8B2U2 whole entry, looked up): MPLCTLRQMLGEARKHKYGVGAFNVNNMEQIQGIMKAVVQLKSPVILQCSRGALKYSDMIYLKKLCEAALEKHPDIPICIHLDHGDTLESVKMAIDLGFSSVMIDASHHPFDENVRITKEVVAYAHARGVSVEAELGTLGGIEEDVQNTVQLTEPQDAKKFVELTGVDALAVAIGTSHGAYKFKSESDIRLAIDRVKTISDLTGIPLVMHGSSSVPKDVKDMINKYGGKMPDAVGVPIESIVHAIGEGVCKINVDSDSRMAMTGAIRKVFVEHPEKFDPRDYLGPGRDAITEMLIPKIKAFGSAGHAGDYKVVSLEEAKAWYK
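40 nM FBPA preincubated 10 min at RT with compound (up to 57.5 uM final), then substrate plus GAPDH/TPI/NAD/arsenate coupling and diaphorase/resazurin added. Fluorescence read after 20 min at RT, 525/598 nm.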
Sm TGR block = blocks Schistosoma mansoni thioredoxin glutathione reductase; Q962Y6; purified TGR, DTNB reduction, TNB absorbance 405 nm; Potency, µM (highest dose often 114 µM), without a hit: at the top dose activity change, negative = inhibition, most hits filed as inhibitors; 3% of 360,000 active; also: potency is read from the fitted curve at half-maximal effect; % is scaled to controls: 0 for no effect and ±100 for the full control effect; nearly all actives have a fitted effect of over 60% in size
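Kinetic colorimetric format: TGR-catalysed, NADPH-driven DTNB reduction monitored via TNB absorbance. Enzyme dispensed at 20 nM; compound exposure 15 min at room temperature before reaction start.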
Tb PYK inh = T. brucei pyruvate kinase inhibition; 0.12% of 410,000 active; TbPYK enzyme, Kinase-Glo Plus ATP luminescence, 45 min; Potency, µM (series often up to 76.8 µM), for the others: at the highest dose activity, negative = inhibition, usual class: inhibitors; also: potency is read from the fitted curve at half-maximal effect; % is scaled to controls: 0 for no effect and ±100 for the full control effect; nearly all actives have a fitted effect of over 50% in size
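TbPYK + substrate in 50 mM TEA pH 7.2, 100 mM KCl, 10 mM MgCl2, 0.05% BSA, 0.01% Tween-20; cpd pinned; ADP 130 uM final; 45 min RT; Kinase-Glo Plus 10 min; luminescence endpoint.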
LmPK inhibitor = blocks Leishmania mexicana pyruvate kinase activity; 0.37% of 290,000 active; Potency, µM (top dose mostly 57.5 µM), without a hit: top-dose activity change, negative = inhibition, usual class: inhibitors; purified LmPK, Kinase-Glo ATP luminescence, 1 h; Q27686; also: potency is read from the fitted curve at half-maximal effect; % is scaled to controls: 0 for no effect and ±100 for the full control effect
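0.1 nM LmPK, 0.5 mM PEP, 0.1 mM ADP; 50 mM imidazole pH 7.2, 7 mM MgCl2, 50 mM KCl; 1 h RT. Kinase-Glo luminescence readout, normalized to no-enzyme (full inhibition) and uninhibited wells.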
Shiga inhibitor = blocks Shiga toxin action in Vero cells. Vero cells, Shiga toxin protein synthesis inhibition reporter. inhibition, % at 38.7 µM. 9.2% of 290,000 active. AID 2315; in the data active = inhibition mostly above about 28%, no sharp cut-off; inactive = mostly below about 43%; also: 0% is about no effect
* = called active by the depositor; ? = inconclusive; . = not tested or not shown; [ ] = remark or other dose. The entries come from a sample that favours hits as a whole. Unless noted, calls follow the shape of the dose curve; as a rule, active = well fitted curve in the direction sought with a large enough effect; inconclusive = small, poorly fitted or top-dose-only effect, or another doubt; inactive = no such curve, though single readings can be large; an effect the other way counts as inactive or inconclusive.

SMILES	Cycloheximide cs	Giardia FBPA inh	Sm TGR block	Tb PYK inh	LmPK inhibitor	Shiga inhibitor
Cc1ccc(OC(=O)c2snnc2C)cc1C	.	.	-1.0%	-2.9%	.	.
O=C(OCC(=O)c1c[nH]c2ccccc12)c1ccc([N+](=O)[O-])s1	24.4*	-15.7%	?	-7.5%	0.6%	18.8
CCOC(=O)N1CCN(C(=O)c2nn(-c3cc(OC)cc(OC)c3)c(=O)c3ccccc23)CC1	9.1	5.9%	-22.9%	.	-1.5%	-2.0
Cc1ccc(Nc2nc3nonc3[nH]c2=O)cc1C	35.8*	-4.6%	4.8%	-0.1%	4.1%	108.3*
COc1ccc(CN(C(=O)/C=C/c2ccco2)C2CCS(=O)(=O)C2)cc1OC (stereo not drawn)	-3.8	-6.9%	3.55µM*	-11.3%	0.1%	-4.3
COc1ccc(S(=O)(=O)N2CCOCC2)cc1NC(=O)c1ccccc1C	-3.1	.	-21.5%	0.0%	1.2%	18.1
COC(=O)[C@@]1(Cc2ccc(F)cc2)[C@H]2c3cc(C(=O)N4CCCC4)n(Cc4cccc5ccccc45)c3C[C@H]2CN1C(=O)c1ccccc1	.	-5.2%	.	.	.	.
COc1ccc(C2CC(=O)c3cnc(N4CCc5ccccc54)nc3C2)cc1OC (stereo not drawn)	-2.9	0.9%	8.3%	.	5.6%	1.6
Cn1c(=O)cc(SCC(=O)N2CCN(c3ccccc3F)CC2)c2ccc(Cl)cc21	.	.	0.7%	-6.8%	.	.
CSc1nc2c(c(=O)n1-c1ccc(C)cc1)SCC2	8.6*	-11.4%	2.9%	5.9%	9.5%	48.8
O=C(Nc1cccc(O)c1)c1ccc(NC(=O)c2cccs2)cc1	74.2*	.	-1.6%	3.9%	-0.1%	130.3*
CCCc1c(C(=O)N/N=C/C(C)=C/c2ccco2)nnn1-c1nonc1N	2.1	.	?	1.1%	-3.9%	-2.5
CCCCC(CC)CNC(=O)CCCc1nnc2n(CCC)c(=O)c3sccc3n12 (stereo not drawn)	.	.	1.6%	0.2%	.	.
Cc1ccc(CNc2nc3ccccc3s2)s1	-2.7	14.6%	4.7%	-8.1%	2.8%	-31.4
CCOc1cc(S(=O)(=O)NC2CCCCCC2)ccc1F	23.2	-3.3%	4.9%	4.1%	4.0%	41.1*
CCCNC(=O)c1csc(Nc2cccc3ccccc23)n1	-2.4	-5.1%	-3.5%	-8.0%	5.0%	.
CC(C)c1ccc(NC(=O)CSC2=Nc3ccccc3C3=NC(CC(=O)NCCc4ccccc4)C(=O)N23)cc1 (stereo not drawn)	.	.	0.1%	-2.7%	.	.
CCCOc1cc(CC(=O)NCc2ccco2)ccc1OC	-2.1	9.9%	-19.1%	-17.9%	15.5%	-7.9
O=C(c1cccc(F)c1)N1CCC2(CC1)CN(Cc1ccccc1)C2	.	6.5%	.	5.6%	.	.
CCCCCCCCCCCCCCCC(=O)O[C@H]1[C@@H](O)[C@@H](O)[C@@H]([C@H](NC(=O)[C@@H]2C[C@@H](CCC)CN2C)[C@H](C)Cl)O[C@@H]1SC	.	.	.	5.4%	.	.
Cc1ccc(-c2nc(NC(=O)CSc3cc(C)c4ccccc4n3)ns2)cc1	-2.9	1.4%	-24.2%	-6.5%	0.3%	-9.3
O=C(NCc1ccccc1)c1ccc(CSc2ccccc2)o1	8.5	-1.7%	-3.6%	2.3%	5.9%	14.2
O=C1/C(=C/c2ccco2)SC(=S)N1CC1CCCO1 (stereo not drawn)	26.4*	?	20µM*	-9.9%	5.7%	63.3*
COc1ccc(-c2noc(C3CCCN(C(=O)c4cccc(F)c4)C3)n2)cc1 (stereo not drawn)	-2.2	-5.9%	-15.1%	-3.0%	1.4%	.
O=C(NCc1ccccc1)c1nc(-c2ccc(Cl)cc2)n2c1CCCCC2	.	.	-8.9%	0.8%	.	.
SMILES	Cycloheximide cs	Giardia FBPA inh	Sm TGR block	Tb PYK inh	LmPK inhibitor	Shiga inhibitor
COc1ccc(/C=N/N2CCN(Cc3ccccc3)CC2)cc1	2.0	0.3%	7.0%	6.8%	-3.5%	3.7
CCc1ccc(C(=O)Cn2ccsc2=N)cc1	54.3*	-12.5%	-15.9%	-5.7%	-15.3%	90.8*
CCOC(=O)C1CCN(S(=O)(=O)c2c(Cl)ccc3nonc23)CC1	10.3	.	0.891µM*	.	-7.5%	1.9
Brc1cc2c(cc1COc1ccc(-c3nn[nH]n3)cc1)OCO2	29.8*	-3.5%	28.1%	-1.2%	-3.0%	-48.6
O=C(Nc1ccccc1)c1cccc(N2C(=O)CCC2=O)c1	-2.9	-0.5%	0.0%	-0.3%	0.2%	-13.3
COc1ccc(C(=O)Nc2ccccc2C(=O)Nc2cc(C)ccn2)cc1	40.7*	5.6%	-20.3%	-7.9%	9.7%	.
CCN(Cc1ccccc1)C(=O)C(=O)c1cn(CC(=O)N2CCCC2)c2ccccc12	-2.6	.	-0.5%	1.6%	3.5%	8.8
O=C(Cc1ccccn1)Nc1ccccc1	-1.2	-6.6%	-25.3%	1.0%	0.8%	17.7
CC(C)c1ccc(NC(=O)N2CCOCC2)cc1	38.5*	2.3%	1.4%	2.9%	-9.5%	62.3*
O=C(CSc1nccn1-c1ccccc1)c1ccc(Cl)cc1	29.5*	-4.8%	1.1%	-3.7%	-1.5%	82.7*
CN(Cc1ccccn1)C(=O)c1cc(COc2ccc(F)c(F)c2)on1	.	.	.	-3.0%	.	.
CN(C)c1ccc(NC(=O)Nc2cccc(Cl)c2)cc1	30.9*	-22.0%	-31.0%	-11.5%	-7.8%	49.9*
CC(C)CC(CSc1ccc(Br)cc1)N1CCN(CC(C)C)CCC1=O (stereo not drawn)	79.7*	12.0%	.	.	.	108.3*
Cc1cc(C)n(C(=O)CNc2ccc(C)c(C)c2)n1	32.4*	-2.2%	-0.7%	-0.3%	-15.0%	28.5
C=CCNc1nc(-c2cccs2)c(CC(=O)O)s1	-2.2	-4.8%	?	-7.4%	4.3%	-0.9
O=C1OCc2cc(NC(=O)C3COc4ccccc4O3)ccc21 (stereo not drawn)	13.7	-3.3%	-11.1%	1.1%	-1.0%	-3.7
CCC(c1nnc(SCc2nc3ccccc3s2)n1Cc1ccccc1)N(C)C (stereo not drawn)	31.5*	-0.4%	0.2%	-14.7%	13.5%	56.2*
O=C(/C=C/c1ccco1)NC(=S)Nc1nc(-c2ccc3ccccc3c2)cs1	-1.4	-1.4%	-4.8%	-3.5%	-6.5%	-7.6
O=C(Nc1ccc(Cl)cc1)N1CCN(c2ncccn2)CC1	19.6*	3.2%	.	1.5%	-1.5%	45.6
Cc1cccc(N2CCN(C(=O)/C=C/c3cccs3)CC2)c1C	43.5*	-1.3%	8.6%	-2.3%	0.2%	64.2*
O=C(Nc1ccc2c(c1)CN(Cc1ccc(CO)o1)CC2)c1ccc(C(F)(F)F)cc1	44.3*	.	-32.4%	-14.9%	13.1%	35.4
O=C(c1cc(COc2ccc3c(c2)CCCC3)on1)N1CCCC1	46.9*	.	-0.4%	.	-0.2%	50.6*
O=C(COC(=O)c1cc2ccccc2cc1O)NC(=O)NCc1ccco1	10.1	-7.2%	44.7µM*	3.1%	0.2%	15.6
Cc1nn(C)cc1C(=O)Nc1ccc2c(c1)OCCO2	42.6*	-6.1%	-6.8%	-23.1%	-1.5%	71.4*
